Experimental data as given in ChEMBL document CHEMBL4513135, “CO-ADD screening of IQOG CSIS (Spain) compounds”.
Values joined by “and” are separate entries in the source; they are usually repeats but may differ in a detail not shown here. Equal entries are not always repeated. Measured potencies and affinities stand elsewhere.

The compounds below were run on Candida albicans. Conditions: 32 ug/mL.
Also: assay method not described here.

| SMILES | Inhibition |
| --- | --- |
| Cc1ccc(C(O)SNNc2ncnc3c2cnn3-c2ccccc2)cc1 (stereo unspecified) | 2.59% |
| COc1nc(N)c(C#N)c(-c2ccccc2)c1C#N | 1.23% |
| Cn1cc(/C=C2\NC(=S)NC2=O)c2ccccc21 | -0.01% |
| Cl.NC1(C(=O)O)CC1c1cccc(Cl)c1 (stereo unspecified) | 2.81% |
| CC(=O)NC=C1C(=O)OC(C)(C)OC1=O | 0.54% |
| COc1ccc(C2C(C#N)=C(N)Oc3ccc4ccccc4c32)cc1OC (stereo unspecified) | 5.6% |
| COc1nc2ccc(C)cc2cc1C=O | 5.7% |
| Nc1c2c(nc3c1C(c1ccc([N+](=O)[O-])cc1)c1c(ccc4ccccc14)O3)CCCC2 (stereo unspecified) | 1.59% |
| CC1(C)OC(=O)C(=Cc2ccc([N+](=O)[O-])cc2)C(=O)O1 | 1.46% |
| C1CNCCNCCNCCNC1 | 4.25% |
| O=C1OC(c2ccccc2)=NC1=Cc1ccccc1Cl | 1.66% |
| CN1C/C(=C\Br)n2c1c(C#N)cc(C#N)c2=O | 3.61% |
| COc1nc(Cl)c(C#N)c(-c2ccccc2)c1C#N | 31.9% |
| CCOC(=O)c1c[nH]c2ccc(OC)cc12 | 3.61% |
| COc1ccc(C2C(C#N)=C(Cl)Oc3c2ccc2ccccc32)cc1OC (stereo unspecified) | 18.1% |
| CC/C(C)=N/NC(=O)Cc1c[nH]c2ccccc12 | -0.57% |
| COc1ccc2nc(Cl)c(C=O)cc2c1 | 7.25% and 8.8% |
| Cn1c(C(=O)N2CCOCC2)cc2cc(OCCCC3CCN(Cc4ccccc4)CC3)ccc21 | 1.38% |
| CC(=O)CC(=O)N1[C@@H]2C[C@H]3CCC2(CS1(=O)=O)C3(C)C | 5.03% |
| COc1ccc(C2c3c(nc4c(c3N)CCCC4)Oc3ccc4ccccc4c32)cc1OC (stereo unspecified) | 2.65% |
| C#CCN(C)Cc1cc2cc(O)ccc2n1C.Cl | 2.77% |
